In PubChem BioAssay (Tox21):
Records with an inconclusive call do not appear. Active and inactive are the calls of the source. Unless noted, the call rests on the fitted dose curve.

How the values were obtained:
[1] = Nuclear factor erythroid 2-related factor 2/antioxidant responsive element (Nrf2/ARE) small molecule agonists: luciferase reporter gene qHTS assay in human keratinocytes (AID 1919969); further: nearly all actives have a fitted effect of over 35% in size; further: potency means the concentration at half of the fitted maximal effect
[2] = biological target: Gonadotropin-releasing hormone receptor (Homo sapiens) (UniProt P30968); assay: Human gonadotropin-releasing hormone receptor (GnRHR) small molecule agonists, calcium flux assay in GnRHR-HEK293 cells (AID 1920063); further: nearly all actives have a fitted effect of over 35% in size
Method in brief: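 We seeded human GnRHR-expressing HEK293 cells for 18 hours, loaded them with calcium dye for an hour at 37 C, added test compounds, and recorded fluorescence intensity kinetically for three minutes.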

[3] = p53 small molecule agonists, cell-based qHTS assay with human liver microsomes (AID 1963577);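 further: p53 response element beta-lactamase reporter cells with liver microsomes plus NADPH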
Method in brief: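 16 h, 37 C exposure of p53RE-bla cells to compounds with human liver microsomes and NADPH (0.5 mg/mL final each); detection via LiveBLAzer mixture, 2 h dark at room temperature.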

[4] = p53 small molecule agonists, cell-based qHTS assay with rat liver microsomes (AID 1963578)
Method in brief: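 With rat liver microsomes and NADPH present (0.5 mg/mL final each), p53RE-bla cells are treated with compound for 16 h at 37 C. LiveBLAzer detection mixture is then applied for 2 h at room temperature in the dark.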

[5] = p53 small molecule agonists, cell-based qHTS assay with human liver microsomes: qHTS cell viability counter screen (AID 1963579); further: nearly all actives have a fitted effect of over 45% in size
Method in brief: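 In this multiplexed counter screen, the reporter plates were subsequently treated with CellTiter-Glo so that cell viability, reflected by luminescence, could be recorded for p53RE-bla cells dosed 16 h with compounds under microsomal activation (HLM and NADPH).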

[6] = p53 small molecule agonists, cell-based qHTS assay: qHTS cell viability counter screen (AID 1963581); further: nearly all actives have a fitted effect of over 45% in size
Method in brief: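 Following 5 h attachment, HCT-116 p53RE-bla cells took up compound for 16 h at 37 C; the reporter was read with B/G FRET substrate (2 h RT), and viability then via CellTiter-Glo ATP luminescence.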

[7] = biological target: 5-hydroxytryptamine receptor 2A (Homo sapiens) (UniProt P28223); assay: 5-hydroxytryptamine receptor 2A (HTR2A) small molecule antagonists, cell-based qHTS assay (AID 1963586); further: nearly all actives have a fitted effect of over 45% in size
Method in brief: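 Antagonist-mode intracellular calcium assay: DOI (4 nM) added after 5 min compound pre-incubation at room temperature to dye-loaded HTR2A-CHO cells. Fluorescence followed for 3 min, sampled every second.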

[8] = biological target: 5-hydroxytryptamine receptor 2A (Homo sapiens) (UniProt P28223); assay: 5-hydroxytryptamine receptor 2A (HTR2A) small molecule agonists, cell-based qHTS assay (AID 1963587); further: nearly all actives have a fitted effect of over 30% in size
Method in brief: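 Kinetic calcium-flux fluorescence (2 min, 1 sec intervals) after compound addition in agonist mode. HTR2A-CHO cells were cultured 18 h, then dye-loaded 1 h at 37 C.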

[9] = biological target: Muscarinic acetylcholine receptor M1 (Homo sapiens) (UniProt P11229); assay: Cholinergic receptor muscarinic 1 (CHRM1) small molecule antagonists, cell-based qHTS assay (AID 1963588); further: nearly all actives have a fitted effect of over 40% in size
Method in brief: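 CHRM1-CHO calcium-flux assay, antagonist mode. Cells were seeded 18 h, dye-loaded 1 h at 37 C and given compound for 5 min at RT, then acetylcholine was added at 50nM. FDSS fluorescence was read 3 min; 15 concentrations, three runs.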

[10] = biological target: Muscarinic acetylcholine receptor M1 (Homo sapiens) (UniProt P11229); assay: Cholinergic receptor muscarinic 1 (CHRM1) small molecule agonists, cell-based qHTS assay (AID 1963589); further: nearly all actives have a fitted effect of over 35% in size
Method in brief: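 Measures agonist-induced intracellular calcium rise. Stable human CHRM1 CHO line, 1 h dye load at 37 C, compounds from DMSO, kinetic fluorescence read.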

[11] = cAMP Responsive Elements (CRE) small molecule antagonists, cell-based qHTS assay (AID 1963591; active means well fitted inhibition curve with a large enough effect in the signal ratio in the repeat runs, not every such curve was filed as active; the % refers to the signal ratio)
Method in brief: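 HEK293T cells carrying a CRE-driven beta-lactamase reporter receive compound and NKH477 (0.25 uM final) for 3 h. Fluorescence from LiveBLAzer B/G FRET substrate is read after 2 h at room temperature.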

[12] = biological target: Beta-2 adrenergic receptor (Homo sapiens) (UniProt P07550); assay: Adrenergic beta2 receptor (ADRB2) small molecule antagonists, cell-based qHTS assay (AID 1963592); further: series mostly up to about 92 µM; nearly all actives have a fitted effect of over 50% in size
Method in brief: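 Cells (CHO, stable ADRB2 overexpression) incubated 18-20hr at 37C; compounds added from DMSO; agonist mix (1nM isoproterenol, 100uM IBMX, 25uM Ro-20-1724) added; 0.5hr RT; d2-cAMP and anti-cAMP-cryptate added; 1hr RT; 665/615 nm read.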

[13] = biological target: Beta-2 adrenergic receptor (Homo sapiens) (UniProt P07550); assay: Adrenergic beta2 receptor (ADRB2) small molecule agonists, cell-based qHTS assay (AID 1963593);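 further: CHO cells stably overexpressing human ADRB2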
Method in brief: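 CHO cells stably over-expressing ADRB2 were plated overnight at 37C, then dosed with compounds plus a stimulation mix containing 100uM IBMX and 25uM Ro-20-1724 for 0.5hr at room temperature. cAMP was measured by HTRF competition, 1hr.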

[14] = biological target: D(2) dopamine receptor (Homo sapiens) (UniProt P14416); assay: Dopamine D2 receptor (DRD2) small molecule agonists, cell-based qHTS assay (AID 1963594); further: nearly all actives have a fitted effect of over 35% in size
Method in brief: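 cAMP accumulation in DRD2-HEK293 cells measured by HTRF after 1 h detection; compounds added 10 min before NKH477 (200nM […]) forskolin-analogue stimulation, 30 min at room temperature, with Ro20-1724 present at 0.1 mM final.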

[15] = biological target: D(2) dopamine receptor (Homo sapiens) (UniProt P14416); assay: Dopamine D2 receptor (DRD2) small molecule antagonists, cell-based qHTS assay (AID 1963595; active means well fitted inhibition curve with a large enough effect in the signal ratio in the repeat runs, with a control signal flat; the % refers to the signal ratio)
Method in brief: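 Human DRD2 antagonist qHTS measuring cAMP by HTRF. The cells are exposed to compound for 10 min, then to NKH477 (200 nM) and quinpirole (12 nM) for 30 min at RT, with Ro20-1724 (0.1 mM) present throughout.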

[16] = G protein-coupled receptor (GPCR) small molecule agonists, calcium flux assay: HEK293 wild type cell line counter screen (AID 1920065)
Method in brief: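 Calcium-sensitive dye, loaded 1 h at 37 C into cells cultured 18 h, reports compound-evoked calcium release as fluorescence (Ex/Em 480/540), measured over 3 min. Agonist mode; 15-point titrations, triplicate.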

[17] = p53 small molecule agonists, cell-based qHTS assay with rat liver microsomes: qHTS cell viability counter screen (AID 1963580); further: nearly all actives have a fitted effect of over 45% in size
Method in brief: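 HCT-116 p53RE-bla, 4,000 cells/well, 5 h pre-incubation; cpd + rat liver microsomes 0.5 mg/mL + NADPH 0.5 mg/mL (final); 16 h, 37 C; CellTiter-Glo, 30 min RT; luminescence.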

[18] = p53 small molecule agonists, cell-based qHTS assay (AID 1963582; active means well fitted activation curve with a large enough effect in the signal ratio in the repeat runs, not every such curve was filed as active; the % refers to the signal ratio)
Method in brief: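 In this cell-based concentration-response screen, a p53 response element drives beta-lactamase; cells received DMSO-borne compounds after 5 h culture and were incubated a further 16 h before FRET substrate development.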

[19] = cAMP Responsive Elements (CRE) small molecule agonists, cell-based qHTS assay (AID 1963590)
Method in brief: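 A CRE-responsive beta-lactamase reporter in HEK 293T cells was used. Treatment ran 3 h at 37 C; detection used LiveBLAzer B/G FRET substrate for 2 h at room temperature.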

[20] = biological target: KiSS-1 receptor (Homo sapiens) (UniProt Q969F8); assay: Human kisspeptin (KISS1R) small molecule agonists, calcium flux assay in KISS1R-HEK293 cells (AID 1920064; active means well fitted activation curve with a large enough effect in the repeat runs)
Method in brief: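 Kinetic calcium assay, 1 s sampling over 3 min at Ex/Em 480/540, in HEK293 cells engineered with human KISS1R; compounds delivered in DMSO after 1 h dye loading.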

Measured: Potency

Chain of Muscarinic acetylcholine receptor M1 (Homo sapiens) (P11229 whole entry, looked up): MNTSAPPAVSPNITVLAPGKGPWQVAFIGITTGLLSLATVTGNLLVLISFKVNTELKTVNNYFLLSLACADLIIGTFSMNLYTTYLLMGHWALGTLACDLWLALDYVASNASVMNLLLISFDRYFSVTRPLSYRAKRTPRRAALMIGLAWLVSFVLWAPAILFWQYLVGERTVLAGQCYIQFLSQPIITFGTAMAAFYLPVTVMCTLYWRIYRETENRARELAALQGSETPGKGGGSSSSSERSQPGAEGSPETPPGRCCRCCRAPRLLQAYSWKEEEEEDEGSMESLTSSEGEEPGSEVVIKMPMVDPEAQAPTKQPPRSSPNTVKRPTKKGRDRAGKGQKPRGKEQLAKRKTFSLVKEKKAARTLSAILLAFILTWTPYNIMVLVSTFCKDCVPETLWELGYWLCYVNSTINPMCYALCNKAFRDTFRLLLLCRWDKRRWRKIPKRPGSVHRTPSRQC
Chain of 5-hydroxytryptamine receptor 2A (Homo sapiens) (P28223 whole entry, looked up): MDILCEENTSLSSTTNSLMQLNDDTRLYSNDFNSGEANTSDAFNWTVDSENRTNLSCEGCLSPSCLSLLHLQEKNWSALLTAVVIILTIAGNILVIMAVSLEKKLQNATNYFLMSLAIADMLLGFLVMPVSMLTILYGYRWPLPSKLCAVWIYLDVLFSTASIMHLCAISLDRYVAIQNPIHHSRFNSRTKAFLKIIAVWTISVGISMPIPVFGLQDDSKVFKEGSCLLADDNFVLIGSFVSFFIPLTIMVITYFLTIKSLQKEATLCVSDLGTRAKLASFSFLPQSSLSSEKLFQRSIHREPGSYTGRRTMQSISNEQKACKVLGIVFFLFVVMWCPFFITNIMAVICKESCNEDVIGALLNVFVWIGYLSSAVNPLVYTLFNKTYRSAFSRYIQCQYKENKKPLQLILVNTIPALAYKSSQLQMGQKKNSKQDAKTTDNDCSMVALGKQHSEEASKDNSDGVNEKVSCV
Chain of Gonadotropin-releasing hormone receptor (Homo sapiens) (P30968 whole entry, looked up): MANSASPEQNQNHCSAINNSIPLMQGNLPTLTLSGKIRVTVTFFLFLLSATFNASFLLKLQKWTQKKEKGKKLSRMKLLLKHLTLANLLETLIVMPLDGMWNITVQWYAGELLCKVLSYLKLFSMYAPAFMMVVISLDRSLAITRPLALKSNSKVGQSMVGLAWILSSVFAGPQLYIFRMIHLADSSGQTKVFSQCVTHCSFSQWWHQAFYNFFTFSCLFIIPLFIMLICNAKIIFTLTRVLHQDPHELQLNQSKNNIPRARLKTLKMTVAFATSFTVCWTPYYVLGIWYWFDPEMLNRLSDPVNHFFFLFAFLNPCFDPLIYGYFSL
Chain of KiSS-1 receptor (Homo sapiens) (Q969F8 whole entry, looked up): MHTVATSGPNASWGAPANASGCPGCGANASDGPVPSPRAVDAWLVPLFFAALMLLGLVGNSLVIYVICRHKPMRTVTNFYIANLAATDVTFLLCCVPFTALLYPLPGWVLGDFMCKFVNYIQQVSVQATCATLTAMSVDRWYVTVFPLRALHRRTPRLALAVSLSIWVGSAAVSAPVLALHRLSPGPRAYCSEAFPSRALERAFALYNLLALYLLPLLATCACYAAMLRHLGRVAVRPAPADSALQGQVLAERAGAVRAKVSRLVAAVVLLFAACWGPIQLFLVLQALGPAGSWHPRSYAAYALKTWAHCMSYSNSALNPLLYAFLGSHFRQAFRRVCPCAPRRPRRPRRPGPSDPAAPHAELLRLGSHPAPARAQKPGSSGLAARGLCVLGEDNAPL
Chain of D(2) dopamine receptor (Homo sapiens) (P14416 whole entry, looked up): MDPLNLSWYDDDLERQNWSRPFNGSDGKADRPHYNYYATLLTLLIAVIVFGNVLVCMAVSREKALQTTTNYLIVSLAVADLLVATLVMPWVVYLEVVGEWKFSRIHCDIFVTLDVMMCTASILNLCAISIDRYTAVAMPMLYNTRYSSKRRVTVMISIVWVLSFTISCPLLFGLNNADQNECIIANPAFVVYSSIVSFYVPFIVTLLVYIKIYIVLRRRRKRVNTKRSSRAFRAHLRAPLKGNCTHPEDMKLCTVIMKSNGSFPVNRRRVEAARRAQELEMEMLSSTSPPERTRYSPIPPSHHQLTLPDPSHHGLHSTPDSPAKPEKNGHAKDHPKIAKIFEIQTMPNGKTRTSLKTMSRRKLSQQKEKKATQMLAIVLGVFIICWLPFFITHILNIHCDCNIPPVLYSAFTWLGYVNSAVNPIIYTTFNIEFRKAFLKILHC
Chain of Beta-2 adrenergic receptor (Homo sapiens) (P07550 whole entry, looked up): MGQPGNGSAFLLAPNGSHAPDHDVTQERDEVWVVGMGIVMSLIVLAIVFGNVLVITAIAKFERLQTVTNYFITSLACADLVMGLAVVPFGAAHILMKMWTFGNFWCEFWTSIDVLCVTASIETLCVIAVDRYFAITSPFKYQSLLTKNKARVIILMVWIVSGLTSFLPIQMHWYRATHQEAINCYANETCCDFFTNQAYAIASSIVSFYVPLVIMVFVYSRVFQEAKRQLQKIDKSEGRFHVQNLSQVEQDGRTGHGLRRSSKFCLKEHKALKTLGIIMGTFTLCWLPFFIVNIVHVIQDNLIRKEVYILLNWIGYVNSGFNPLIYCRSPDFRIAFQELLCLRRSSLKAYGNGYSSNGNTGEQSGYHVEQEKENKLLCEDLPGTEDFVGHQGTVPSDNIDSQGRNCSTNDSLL

O=Cc1ccccc1[N+](=O)[O-]
not listed: [16] | [17] | [18] | [19] | [20]
inactive: all other assays above

Cc1cccc(C)c1C
not listed: [1] | [2] | [9] | [10] | [13] | [20]
inactive: all other assays above

COc1ccc(OC(=O)N(CC(=O)O)Cc2ccc(OCCc3nc(-c4ccccc4)oc3C)cc2)cc1
not listed: [2] | [7] | [8] | [9] | [11] | [13] | [19]
inactive: all other assays above

OCCSc1ccccc1
not listed: [11] | [16] | [17] | [18]
inactive: all other assays above

[Cu+]
active: [1] 54.5 µM
not listed: [13] | [14] | [20]
inactive: all other assays above

CCCC(=O)OC(=O)CCC
not listed: [1] | [10] | [19]
inactive: all other assays above

CC(C)CCCCCCOC(=O)c1ccc(C(=O)OCCCCCCC(C)C)c(C(=O)OCCCCCCC(C)C)c1
not listed: [3] | [5] | [13] | [15]
inactive: all other assays above

O=C(c1ccccc1)c1ccc(Cl)cc1
active: [1] 61.1 µM
not listed: [3] | [7] | [13] | [17] | [18] | [19]
inactive: all other assays above
